Source: PubChem
Caspase-7 inhib: allosteric or competitive inhibitors of human caspase-7. P55210. recombinant caspase-7, Ac-DEVD-AFC fluorescence rate. Potency, µM (doses to about 57.5 µM), for the others: at the highest dose activity change, negative = inhibition, hits mostly inhibitors. 75,000 tested, 0.02% active; active means well fitted inhibition curve with a large enough effect in the main read-out, with a control signal flat, not every such curve was filed as active; inconclusive means small, poorly fitted or top-dose-only effect, or a change in a side signal; further: % of control where 0% means no effect
Tau filament bind: tau filament binding. AID 596. 71,000 tested, 2% active. Potency, µM (top dose mostly 57.1 µM), without a hit: top-dose activity change, negative = inhibition. recombinant tau filaments, thioflavin S fluorescence, 15 h; filaments grown with octadecylsulfate alongside compound. P10636;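 further: on the % scale 0 is the no-effect control and ±100 the full control effect; actives lower thioflavin S fluorescence by blocking filaments or displacing dye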
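Assay mix: 1 uM His-tagged tau, 30 uM sodium octadecylsulfate, thioflavine S dye in HEPES/NaCl/DTT buffer. Compound is added prior to the inducer. Fluorescence after 15 h at 37 C.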
DNA Pol III inh: inhibitors of bacterial DNA polymerase III holoenzyme. Potency, µM (titrated, usually from 57.1 µM), without a hit: top-dose activity change, negative = inhibition. reconstituted DNA polymerase III holoenzyme replication, biochemical. 71,000 tested, 0.25% active; further: on the % scale 0 is the no-effect control and ±100 the full control effect
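Reconstituted *E. coli* holoenzyme (0.35 nM Pol III, 1 nM beta, 154 nM SSB, 2 nM primase) was preincubated with compound for 15 min at RT. Synthesis on 1.4 nM ssM13Gori ran 35 min, then was stopped with PicoGreen/EDTA and read as dsDNA fluorescence.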
ALOX15 inhib: blocks human 15-lipoxygenase activity; P16050; purified 15hLO-1, xylenol orange hydroperoxide absorbance; Potency, µM (doses to about 57.1 µM), inactives show top-dose activity change, negative = inhibition, most hits filed as inhibitors; 74,000 tested, 1.4% active; AID 887; further: on the % scale 0 is the no-effect control and ±100 the full control effect; nearly all actives have a fitted effect of over 55% in size
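Compounds were preincubated 15 min at room temperature with 40 nM purified human enzyme (25 mM Hepes pH 7.5, 0.01% Triton X-100); 50 uM arachidonic acid reacted 6 min. Fe-xylenol orange detection, 30 min, absorbance ratio 573/405 nm.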
Casp1 inh: allosteric or competitive inhibitors of human caspase-1 | P29466 | Caspase-1 enzyme, Ac-WEHD-AFC fluorogenic rate | Potency, µM (series often up to 57.5 µM), for inactives: at the highest dose activity change, negative = inhibition, most hits filed as inhibitors | 75,000 tested, 0.03% active;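 further: plate controls were vehicle for no effect and no substrate for full effect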
* marks the source's active call; other numbers are inactive results; ? = inconclusive; nt = not tested or not shown; [ ] = another dose, or the depositor's remark. Sampled rows, rich in hits. Any-hit rate of the full collection: about 3.2%. Unless noted, the call rests on the fitted dose curve; in most records, active means well fitted curve in the direction sought with a large enough effect; inconclusive means small, poorly fitted or top-dose-only effect, or another doubt; inactive means no such curve, though single readings can be large; an effect the other way counts as inactive or inconclusive. Potency means the concentration at half of the fitted maximal effect.

SMILES	Caspase-7 inhib	Tau filament bind	DNA Pol III inh	ALOX15 inhib	Casp1 inh
CCc1nc(N2CCN(C(=O)c3ccco3)CC2)c2oc3ccccc3c2n1	-1%	19%	-3%	?	-3%
COc1ccc(-c2cc(C(=O)N/N=C/c3ccc(O)cc3)[nH]n2)cc1	-2%	nt	nt	-10%	-5%
CCN1C(=O)/C(=C2/C=CC=CN2C)OC1=S	1%	4%[11.4 µM]	-1%[11.4 µM]	-3%[11.4 µM]	-2%
CC(C)(C)c1ccccc1NC(=O)c1cccnc1	0%	-5%	32µM*	5%	-1%
CC1CCCCN1CCCNC(=O)c1ccc(Cc2nc3ccccc3[nH]2)cc1 (stereo unspecified)	0%	nt	nt	-2%	-2%
Cc1[nH]c2ccccc2c1Cc1nnc(SCC(=O)NCc2ccco2)o1	?	79%	-1%	13µM*	nt
Cc1c(Cl)cccc1NC(=O)C[C@H]1Sc2ccccc2NC1=O	2%[11.5 µM]	-14%[11.4 µM]	-10%[11.4 µM]	2%[11.4 µM]	0%[11.5 µM]
Cc1cc(N)n2ncc(-c3cccc(Br)c3)c2n1	-3%	1.6µM*	-2%[11.4 µM]	-23%[11.4 µM]	-5%
NC(Cc1cc(I)c(Oc2cc(I)c(O)c(I)c2)c(I)c1)C(=O)O (stereo unspecified)	-1%	nt	nt	13µM*	2%
CC(C)c1ccc(-c2nnn(CCC(=O)O)n2)cc1	-3%	3%	-1%	1.6µM*	4%
O=C(O)CCNCC(=O)O	3%[11.5 µM]	7%[11.4 µM]	-5%[11.4 µM]	4%[11.4 µM]	0%[11.5 µM]
CCOc1ccc(N2C(=O)c3cccnc3C2Nc2ccc(Cl)cc2)cc1 (stereo unspecified)	-3%	-10%	5%	-15%	2%
COC(=O)C(/C=C/C(C)Cc1cc(Br)cc(OCc2ccccc2)c1OC)OCc1ccccc1 (stereo unspecified)	2%[11.5 µM]	nt	nt	-3%[11.4 µM]	2%[11.5 µM]
COc1ccc2sc(NC(=O)CC(C)C)nc2c1	6%	20%	5%	4µM*	2%
N#CC1=C(N)OC(c2ccccc2)=C(C#N)C1c1ccc2c(c1)OCO2 (stereo unspecified)	-6%	-24%	-4%	32µM*	-7%
Nc1c(Cl)cc(Cl)cc1Cl	-1%	5%	3%	4%	-6%
CN(C)CCC(=O)[C@@]1(O)CC[C@H]2[C@H]3CC=C4C[C@@H](O)CC[C@]4(C)[C@H]3CC[C@]21C	-4%[11.5 µM]	-1%[11.4 µM]	-9%[11.4 µM]	13%[11.4 µM]	0%[11.5 µM]
CC1Cc2ccccc2N1S(=O)(=O)c1cccc2nsnc12 (stereo unspecified)	-3%	25µM*	2%	-11%	-3%
Cc1cc(C)nc(Nc2ccc(N3CCCC3)cc2)n1	1%	16µM*	-2%	?	0%
COc1cccc(-c2nc(NC3CCNCC3)c3ccccc3n2)c1	0%	-10%	32µM*	?	-3%
CSc1ncnc2nc[nH]c12	-17%	-4%	-2%	-19%	?
CCC[C@@H]1O[C@@H]2C[C@@H]3[C@@H]4CCC5=CC(=O)C=C[C@@]5(C)[C@H]4[C@H](O)C[C@@]3(C)[C@@]2(C(=O)CO)O1	nt	-8%	-7%	nt	nt
CC1=C(\C=C/C(C)=C/C=C\C(C)=C\C(=O)O)C(C)(C)CCC1	-1%	?	-4%	?	3%
CCc1cccc2c3c([nH]c12)[C@](CC)(CC(=O)O)OCC3	nt	-4%	-4%	nt	nt
CC1=C(SCCC#N)S/C(=C2\SC(C)=C(SCCC#N)S2)S1	0%	?	-2%	13µM*	-4%
SMILES	Caspase-7 inhib	Tau filament bind	DNA Pol III inh	ALOX15 inhib	Casp1 inh
O=C(NC1CCCC1)C(c1ccsc1)N(Cc1ccco1)C(=O)Cc1cccs1 (stereo unspecified)	-12%	16µM*	-10%	0.4µM*	-5%
N#Cc1c(N)sc2c1CCCCCC2	-1%	-25%	0%	?	1%
O=C(c1cc2ncc(Br)cn2n1)N1CCOCC1	1%	-25%[11.4 µM]	-6%[11.4 µM]	-3%[11.4 µM]	0%
O=c1c2c3nc4ccccc4nc3n(/N=C/c3cccs3)c2ncn1-c1ccccc1	-12%	25µM*	-6%	-8%	-14%
CCOc1ccc(NCc2nnc(SCC(=O)Nc3cc(C)on3)n2-c2ccccc2OC)cc1	0%	-14%	1%	-6%	-2%
CCCCC/C=C\C/C=C\CCCCCCCC(=O)O	-10%	?	-11%	0.16µM*	-8%
CC(C)N(CCNC(=O)c1ccc(Cc2nc3ccccc3[nH]2)cc1)C(C)C	1%	nt	nt	4%	-2%
FC(F)(F)c1ccccc1Cl	2%	6%	6%	2%	-2%
O=C(c1ccncc1)N1CCC2(CCCN(Cc3nccs3)C2)CC1	-2%	-1%	-7%	0.2µM*	-2%
